Test results reported in PMC12136788.
Positions count from the first letter of the chain named. Whole data set: some 24,000 sequences, median “enrichment r” near 0.99, cut for the highest 2% near 3.7. The full list was thinned out, with the highest values kept by preference.

T1: UNK ZnF1-3 (human, UniProt Q9C0B0 31-174)
T1 sequence: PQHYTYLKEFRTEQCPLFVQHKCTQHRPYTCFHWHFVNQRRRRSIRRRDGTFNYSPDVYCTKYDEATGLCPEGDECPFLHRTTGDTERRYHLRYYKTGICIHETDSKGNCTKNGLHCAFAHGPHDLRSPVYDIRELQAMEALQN

B1: chr17:34945718:34945719:+_ENSG00000005955_ENST00000304718|hu_hu|FALSE|FALSE (ssRNA)
RNA: GGGAGUUCUACAGUCCGACGAUCAUUUAACCGGCAGUAUUUAUUAAAUUUCUCCUUCAGAUGCUGUCGGUAUUGUUCUCUAUUGCUGUAGAAAGACUGGUUAUUAGCCAUAAAUGACUGUAUUUCAUCUUGUGAGAUAAAGAUCAACAGAGGAUUGAGCAUCA
B2: 90247206_90247326_4093_3pUTR_ENSMUSG00000012422_ENSMUST00000161568|mouse|control|control (ssRNA)
RNA: GGGAGUUCUACAGUCCGACGAUCUUCUCAGAAGUUAGUCAGGACCCCCUGUAACAAGGGCGAUUGCUAGCACCGUUUGAGAACAUUUAUUAUUACUAGAAGGUAACAAAGGAAGAGAAGAGCAGCCCUAAGAAUUUUCCAUUCCAACAGAGGAUUGAGCAUCA
B3: 75758389_75758509_1054_3pUTR_ENSMUSG00000032932_ENSMUST00000046283|mouse|control|control (ssRNA)
RNA: GGGAGUUCUACAGUCCGACGAUCUCAGAAAGGCCAGGUCUAAACACUCUAUUCACAUGGUGACCAUCUCCUGGGGUGAGCUGGUCUUUUGGCAGUUCAGAGUCACCAUUCUGAGGUUCCUUGCUGUCCUUCCCCUCCACAGUGCAACAGAGGAUUGAGCAUCA
B4: chr6:41757443:41757444:+_ENSG00000214736_ENST00000398881|hu_mus|hu_hu_hu_mus_False|48_98 (ssRNA)
RNA: GGGAGUUCUACAGUCCGACGAUCGAACCGUGCAGAGACCAGAGAAUAGCCGACACUGGGGGAUGGGGGGGCAGUGGGGGGGGGUUCAGGGAAGGGGAGGGAGUCAACUUCAGCUGCCACUCAGGUAGGAUCUUGUGGUCACAGCAACAGAGGAUUGAGCAUCA
B5: chr16:14738297:14738298:+_ENSG00000103429_ENST00000261658|hu_mus|FALSE|FALSE (ssRNA)
RNA: GGGAGUUCUACAGUCCGACGAUCGUUCAAGGUGGUGGGGUUAACCAGGGUGUCGUAGCAGCAGUGGCAGGAGAACUCGCUCACAGAAAUCUGAGGGCCGCUGCUUCUGACAGGAUGCUCUUCCUCCUGCUCUCUCAUGCUCAGCAACAGAGGAUUGAGCAUCA
B6: chr6:41757443:41757444:+_ENSG00000214736_ENST00000398881|hu_mus|hu_hu_hu_mus_False|78_98 (ssRNA)
RNA: B4 RNA with G58U, G61A, A62C, G64C, G65A, G66A, G90C, G95A
B7: chr6:41757443:41757444:+_ENSG00000214736_ENST00000398881|hu_mus|hu_hu_hu_mus_False|98_108 (ssRNA)
RNA: B4 RNA with C28U, G31C, C32U, A33G, G34C, A35U, G90C, G95A
B8: chr6:41757443:41757444:+_ENSG00000214736_ENST00000398881|hu_mus|hu_hu_hu_mus_False|98_98 (ssRNA)
RNA: B4 RNA with G90C, G95A
B9: chrX:98862621:98862622:+_ENSMUSG00000034160_ENSMUST00000044475|mus_hu|mus_mus_mus_hu_False|18_68 (ssRNA)
RNA: GGGAGUUCUACAGUCCGACGAUCCUGCAUCUCCUUUAGAGUGUUUCCCAUAUUAGAGUAGGCAUCAGCAAAUGUAGGACUGAUUCGAAUAGCCUCCUUAUAAUGCAUCAGAGCUUCCUGCAGCUUGCCCUGCUGCUGCAGUACCAACAGAGGAUUGAGCAUCA
B10: chr4:43703020:43703021:+_ENSMUSG00000078716_ENSMUST00000107866|mus_mus|FALSE|FALSE (ssRNA)
RNA: GGGAGUUCUACAGUCCGACGAUCCACACUGCCAGCAAUGAGCAUGUGCCAAAUGCUGUGAAUGUAGAAGUAGUUGUCCCGAGUCUCCACGAAAGCAUACAGUAGAACGGCACUGCCAGCAAUCAGGCUGCCGGGACACAGGUACAACAGAGGAUUGAGCAUCA
B11: chr2:130910683:130910684:-_ENSG00000136699_ENST00000351288|hu_hu|motif|central (ssRNA)
RNA: GGGAGUUCUACAGUCCGACGAUCGGAACACAGAGCCGCCAUCUGUCCUGCAAAUCUGUGGUUGAUGGCAGACGACAGCCGGAAGAGUGUGCGGACCAAGCUGGCGAUCUCAUAGCUCCGGAUGGGCUGCAGCUCCGGGUCCCCCAACAGAGGAUUGAGCAUCA
B12: chr17:56552419:56552420:-_ENSMUSG00000013236_ENSMUST00000086828|mus_mus|mus_mus_mus_hu_False|18_98 (ssRNA)
RNA: GGGAGUUCUACAGUCCGACGAUCAAAAAAUACACUAUAAAAAAAAAAUGAAAUGUCACGGGAUACAGUUACACUGAGAGUUUUAAAAGAAAGCUGGAUUCUGGUCCCAGCCCAGUGGCAGGCAGGGGCAGAGCGGGGAGGAGCCAACAGAGGAUUGAGCAUCA
B13: chr17:56552419:56552420:-_ENSMUSG00000013236_ENSMUST00000086828|mus_mus|mus_mus_mus_hu_False|1_18 (ssRNA)
RNA: B12 RNA with A38U, A39U, A138C, G139A, C143G
B14: chr17:56552419:56552420:-_ENSMUSG00000013236_ENSMUST00000086828|mus_mus|mus_mus_mus_hu_False|18_18 (ssRNA)
RNA: B12 RNA with A38U, A39U
B15: chr17:56552419:56552420:-_ENSMUSG00000013236_ENSMUST00000086828|mus_mus|mus_mus_mus_hu_False|18_48 (ssRNA)
RNA: B12 RNA with A38U, A39U, G88A, G92A, C93U, U94A, G95A
B16: chr17:56552419:56552420:-_ENSMUSG00000013236_ENSMUST00000086828|mus_mus|mus_mus_mus_hu_False|8_18 (ssRNA)
RNA: B12 RNA with A38U, A39U, C128A, A129G, G130U, A131G, G132C, C133G, G135A, G136A
B17: chr17:56552419:56552420:-_ENSMUSG00000013236_ENSMUST00000086828|mus_mus|mus_mus_mus_hu_False|18_58 (ssRNA)
RNA: B12 RNA with A38U, A39U, G77C, G79C, U81A
B18: chr5:145543945:145543946:-_ENSG00000133706_ENST00000545646|hu_hu|hu_hu_hu_mus_True|38_98 (ssRNA)
RNA: GGGAGUUCUACAGUCCGACGAUCCUGAACGGCCAGUGGCGGGAAAUAAUCAAGCCAGUGCUCUGCUUCAGAAAACUUCACUAUGUCGUCAUCAGAGAGGCCAAGGGAUUUCAUAAUGUCCCACUGGUACUUAGAAGAUCCUGCCAACAGAGGAUUGAGCAUCA
B19: 57396971_57397091_122_5pUTR_ENSMUSG00000021938_ENSMUST00000022507|mouse|control|control (ssRNA)
RNA: GGGAGUUCUACAGUCCGACGAUCGCUUCAGGUUUCCUCUUAACAUCAUCUUAGCAAGUUCGCUUGGGAUGCUGGAUGAGGCCUAGACGUCAAGGUACACACGUCUCCACAUGUAUCUAUGGAAACGAAGCAAGGAAAGCCAGGCAACAGAGGAUUGAGCAUCA
B20: 79664557_79664677_4134_CDS_ENSG00000146247_ENST00000275034|human|control|control (ssRNA)
RNA: GGGAGUUCUACAGUCCGACGAUCACGGAAAGGCUCUGAAUCUUCACAUUGAAAUAUGAGAUUUAACAAUUCUUCACACUGUUUCUUCCAUGCUUGAAUAUCGUAAGACUGGGCUCUAUUACGUAAUCUUCUUCUAGGCUGAUGCAACAGAGGAUUGAGCAUCA
B21: chr2:113333244:113333245:+_ENSG00000125630_ENST00000417433|hu_hu|FALSE|FALSE (ssRNA)
RNA: GGGAGUUCUACAGUCCGACGAUCAACAUCAAGUUAAACAACAUCCAGUUUCACUUUGAUGUUCAUAGCUGCCAGUUCAGCUACAAAAUACCGAAAAACAUAAGGCACAGAAACAGUAUCGAUAGUGUCACUGCGACUACACAGCAACAGAGGAUUGAGCAUCA
B22: chr5:128440902:128440903:+_ENSG00000066583_ENST00000173527|hu_mus|hu_hu_hu_mus_True|88_98 (ssRNA)
RNA: GGGAGUUCUACAGUCCGACGAUCUUGAACGGUGCUGCCAAGACCUUUAGGGUAUUGUUCCGUUAUGAUAACUGGAAUCCCUAAGAUCCGAGCUCCUUGCAACAGUCUCUGUCCCACACUAAUGAUGUCCCCAAAGUAUUUGAUCAACAGAGGAUUGAGCAUCA

Target: T1, UNK ZnF1-3
Experiment: nsRBNS (natural sequence RNA bind-n-seq); RBNS binding buffer (assumed for nsRBNS): 25 mM Tris pH 7.5, 150 mM KCl, 3 mM MgCl2, 0.01% Triton X-100, 500 ug/ml BSA, 20 U/ml SUPERase-In, 4 C; UNK is unkempt and MSI1 is Musashi-1; names of the RNAs are library labels; protein concentration not given here; high values mean tight binding

Binder | binding signal [enrichment R]
B1 | 0.361
B2 | 0.591
B3 | 0.633
B4 | 5.8
B5 | 0.931
B6 | 1.9
B7 | 4.46
B8 | 3.31
B9 | 1.07
B10 | 0.899
B11 | 0.907
B12 | 6.3
B13 | 3.35
B14 | 3.38
B15 | 7.31
B16 | 3.69
B17 | 5.2
B18 | 1.21
B19 | 0.72
B20 | 1.11
B21 | 0.877
B22 | 0.627
